# A number with no mark means an inactive call. The source made the active and inactive calls.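 How the source made its calls, unless noted: active means mean inhibition above 46.5%, the solvent-only control mean plus 3 SD; inactive means the rest.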
# Legend:
# [1] = system: transactivating tegument protein VP16 (Human herpesvirus 1); test: compounds suppressing VP16-driven luciferase signal – cell-based, luminescence, single concentration, counter-screen for SRC2 inhibitor project (AID 652007; in the data active means inhibition above about 36%); details: cell-based VP16 transactivation luciferase reporter, at 8.9 µM, stronger effect = higher value
# [2] = target: Nuclear receptor coactivator 2 (Homo sapiens) (UniProt Q15596); test: inhibition of GAL4-SRC2 driven luciferase expression – cell-based, luminescence, HEK293, triplicate, confirmation (AID 652008); details: HEK293 GAL4-SRC2 luciferase reporter, at 8.9 µM, stronger effect = higher value;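 further: 0% = DMSO-treated cells and 100% = Gossypol at 36 µM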
# Nuclear receptor coactivator 2 (Homo sapiens), sequence (Q15596 whole entry, looked up, the tested form may be a part): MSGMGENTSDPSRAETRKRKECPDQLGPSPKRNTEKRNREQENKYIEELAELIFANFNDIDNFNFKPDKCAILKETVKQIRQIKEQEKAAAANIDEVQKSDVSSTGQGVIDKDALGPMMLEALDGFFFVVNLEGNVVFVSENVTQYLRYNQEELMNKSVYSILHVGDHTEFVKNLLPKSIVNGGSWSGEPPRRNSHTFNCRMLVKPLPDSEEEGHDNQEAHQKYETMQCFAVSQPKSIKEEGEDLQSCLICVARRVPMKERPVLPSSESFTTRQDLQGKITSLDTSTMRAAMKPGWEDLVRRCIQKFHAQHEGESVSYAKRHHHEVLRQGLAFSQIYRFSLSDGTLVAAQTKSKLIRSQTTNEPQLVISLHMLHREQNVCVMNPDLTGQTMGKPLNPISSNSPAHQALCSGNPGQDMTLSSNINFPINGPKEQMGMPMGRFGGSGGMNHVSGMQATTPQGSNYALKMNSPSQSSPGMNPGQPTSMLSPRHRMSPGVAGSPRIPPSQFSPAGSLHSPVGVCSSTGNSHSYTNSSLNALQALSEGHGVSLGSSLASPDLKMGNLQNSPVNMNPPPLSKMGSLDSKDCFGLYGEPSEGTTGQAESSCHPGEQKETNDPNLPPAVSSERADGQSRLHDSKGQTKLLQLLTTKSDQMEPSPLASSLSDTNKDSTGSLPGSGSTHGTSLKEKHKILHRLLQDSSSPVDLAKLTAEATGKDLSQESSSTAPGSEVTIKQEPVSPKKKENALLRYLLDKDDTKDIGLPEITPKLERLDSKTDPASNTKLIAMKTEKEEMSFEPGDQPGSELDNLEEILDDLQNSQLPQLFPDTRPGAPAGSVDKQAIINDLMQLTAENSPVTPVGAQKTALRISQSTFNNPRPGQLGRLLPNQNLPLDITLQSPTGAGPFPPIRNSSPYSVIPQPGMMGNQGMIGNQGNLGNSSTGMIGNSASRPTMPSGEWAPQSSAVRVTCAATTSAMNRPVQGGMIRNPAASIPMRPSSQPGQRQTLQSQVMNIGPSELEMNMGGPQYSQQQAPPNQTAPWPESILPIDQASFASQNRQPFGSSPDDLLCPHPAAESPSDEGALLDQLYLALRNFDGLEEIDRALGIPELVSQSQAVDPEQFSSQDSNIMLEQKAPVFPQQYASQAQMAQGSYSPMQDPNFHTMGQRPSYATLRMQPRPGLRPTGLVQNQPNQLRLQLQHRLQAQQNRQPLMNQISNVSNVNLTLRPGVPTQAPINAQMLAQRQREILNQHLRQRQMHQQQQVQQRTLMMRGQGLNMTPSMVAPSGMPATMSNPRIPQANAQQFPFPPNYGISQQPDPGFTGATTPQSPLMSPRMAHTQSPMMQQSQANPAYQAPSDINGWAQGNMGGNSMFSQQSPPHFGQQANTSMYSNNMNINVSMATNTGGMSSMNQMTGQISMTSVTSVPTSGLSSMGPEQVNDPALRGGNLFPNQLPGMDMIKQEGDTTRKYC
SMILES,inhibition [1],inhibition [2]
O=C(Nc1cccc(-c2cccc(Cl)c2)c1)C1CCN(Cc2ccccn2)CC1,-2.92%,17.7%
Cc1nc2cc(-c3ccccc3)nn2c(C)c1CCC(=O)NCc1ccco1,-27.7%,46.5% (active)
COC(=O)c1ccc(CSc2nc3sc(C)c(C)c3c(=O)[nH]2)cc1,-20.1%,-17.4%
COc1cc(OC)c2c(-c3cccc(-c4ccc(N(C)C)cc4)c3)cc(=O)oc2c1,-17.4%,27.6%
Cc1c(CCC(=O)O)c(=O)oc2cc3oc4c(c3cc12)CCCC4,49.3% (active),69.2% (active)
CCn1c(=O)c2c(cnn2C)c2ccccc21,25.8%,50.6% (active)
COc1ccc(S(=O)(=O)N/N=C\c2ccc3c(c2)OCO3)c(OC)c1,10.4%,34.9%
COc1ccc(C(=O)C(CN2CCOCC2)c2ccccc2)cc1F (stereo unspecified),-1.66%,13.4%
COc1ccccc1C(=O)NCc1ccc(-c2nc3ccccc3s2)cc1,-14%,22.1%
CN(C)c1ccc(C2Nc3ccccc3C(=O)N2CCCN2CCOCC2)cc1 (stereo unspecified),-12.2%,2.92%
CCOc1ccc(-c2cc(CCCC(=O)NCCc3ccccc3)no2)cc1,6.55%,44.9%
CCC(=O)N1N=C(c2cccs2)CC1c1ccc(C)cc1 (stereo unspecified),-15.8%,-13.8%
COC(=O)COc1ccc(-c2nccc(-c3ccccn3)n2)cc1,16.9%,73.4% (active)
c1ccc(-n2nnnc2Oc2ccc(-n3ccnc3)cc2)cc1,-16.2%,1.01%
CCn1c(SCC(=O)c2ccc(-c3ccccc3)cc2)nnc1-c1ccc(C(C)(C)C)cc1,22.6%,31.3%
Nc1n[nH]c2c1C1(CCCC1)Cc1ccccc1-2,1.41%,10%
CC(C)[C@H](NC(=O)[C@@H]1Cc2ccccc2CN1)C(=O)Nc1ccc2c(c1)OCCO2,-21%,-29.4%
CCCN1C2CCCC1CC(NC(=O)c1cccc(Cl)c1)C2 (stereo unspecified),4.37%,40.8%
COc1cccc(-c2nc(-c3ccccn3)no2)c1,-20.4%,24.9%
C[C@@H]1C[C@@H]2O[C@H]2CCCCC(=O)Cc2cc(O)cc(O)c2C(=O)O1,53.1% (active),28.7%
CC(=O)NCCOc1nc(N2CCCCC2)nc(N2CCCCC2)n1,0.94%,12.1%
COc1ccccc1-c1cn[nH]c1-c1ccc(O)cc1O,1.82%,11.9%
CN(C)c1ccc(CCc2ccc(N)cc2)cc1,12.3%,57.2% (active)
CCCCCC(=O)N1CC2(CC(c3cccc(NC(=O)COc4ccc(Cl)cc4)c3)=NO2)C[C@@H]1C(N)=O (stereo partly specified),-7.91%,-5.91%
CCCCC(NC(=O)CCc1c(C)c2cc3c4c(oc3c(C)c2oc1=O)CCCC4)C(=O)O (stereo unspecified),31.6%,29.4%

SMILES,inhibition [1],inhibition [2]
O=S(=O)(C/C(=C/CO)S(=O)(=O)c1ccccc1)c1ccccc1,79.3% (active),67% (active)
CCOC(=O)CCSc1nc(C(C)(C)C)cc(C(F)(F)F)c1C#N,-14.2%,-27.6%
CC(=O)c1cccc(NC(=O)Nc2ccc(C(=O)N3CCOCC3)cc2)c1,-8.69%,17.1%
CC(=O)OC1CCC2(C)C(CCC3C4CC=C(C(C)=O)C4(C)OC(=O)CC32)C1 (stereo unspecified),20.8%,16.1%
Cc1cc2nc(Sc3c([N+](=O)[O-])nc(C)n3Cc3ccccc3)[nH]c2cc1C,5.05%,30.7%
O=C(Cn1ncc2c([nH]c3ccccc32)c1=O)NCCc1ccccc1,21.4%,12.2%
COc1ccc(CCNc2oc(Cc3cccc4ccccc34)nc2C#N)cc1OC,-7.8%,7.3%
COCCn1c(SCC(=O)/C=C2\N(C)c3ccccc3C2(C)C)nnc1-c1ccncc1,-4.56%,8%
CCOc1ccc(N2CC(C(=O)Nc3ccc4c(c3)OCCO4)CC2=O)cc1 (stereo unspecified),-5.36%,-6.17%
Cc1ccc(-c2c3c(nc4sc(C(N)=O)c(N)c24)CCC3)cc1,1.89%,34.5%
CCOC(=O)C(C(=O)OCC)C(Nc1cccc(Br)c1)c1ccccc1 (stereo unspecified),8.47%,19.3%
CC1=C(C(=O)N2CCOCC2)CC(CC(=O)NCCCCc2ccccc2)C(=O)N1Cc1ccc(C(C)(C)C)cc1 (stereo unspecified),12.6%,2.06%
Cc1ccc(NC(=O)CCN2CCCCC2)cc1,-25%,32.5%
Oc1cccc2c(NC(=S)Nc3ccc(SC(F)F)cc3)cccc12,-23.5%,53.1% (active)
CC1CN(C(=O)CCC(=O)N2CCN(c3cccc(C(F)(F)F)c3)CC2)c2ccccc2O1 (stereo unspecified),15.6%,23.5%
COc1cc(/C=C2\CC/C(=C\c3cc(OC)c(O)c(OC)c3)C2=O)cc(OC)c1O,-70.7%,-13%
CN(C)S(=O)(=O)c1cccc(NC(=O)CSc2ncnc3ccccc23)c1,7.54%,29.7%
Cc1cc(C)c2c3c(sc2n1)C(=O)N(c1ccccc1C)CC(=O)N3,4.42%,5.22%
COc1ccccc1N1CCN(C(CNC(=O)c2ccco2)c2cccnc2)CC1 (stereo unspecified),-7.16%,-4.45%
Fc1ccc(CNC2CCN(Cc3ccccc3)CC2)cc1,7.5%,-3.44%
CCOc1ccc(-c2cc(CCCC(=O)NCCc3ccc(OC)c(OC)c3OC)no2)cc1,12.8%,34.7%
Cc1cc2c(cc1C)C(=O)NC(C)(C)C2,2.03%,28.2%
O=C(/C=C/c1cccnc1)/C=C/c1cccnc1,77.1% (active),5.81%
Cc1ccc(NCc2nnc(SCC(=O)c3ccccc3)n2Cc2ccco2)c(C)c1,-11.6%,-16.7%
COc1cc(OC)c(-c2c3cc(O)c(=O)cc-3oc3cc(O)c(O)cc23)cc1OC,9.48%,3.62%

SMILES,inhibition [1],inhibition [2]
Cc1cc(Cl)n2c(nc3ccccc32)c1C#N,4.56%,28.4%
COc1ccc(CCNc2ncnc3cc(OC)c(OC)cc23)cc1OC,0.49%,16.4%
CC1=CC(C)(C)Nc2ccc(OC(=O)c3ccco3)cc21,-20.4%,31.6%
NC(=O)C1CCN(CCS(=O)(=O)c2ccc(Cl)cc2)CC1,-1.09%,-24.6%
C=C1C(=O)[C@@]23[C@H](O)C[C@@H]4C(C)(C)CC[C@H](O)[C@]4(C)[C@@H]2C[C@H](O)[C@@H]1[C@H]3O,4.46%,54% (active)
O=C(N/N=C\c1cc(Br)c(Br)o1)C1COc2ccccc2O1 (stereo unspecified),-16.1%,-4.84%
CN1CCN(c2nc3ccccc3nc2C(C#N)S(=O)(=O)c2ccccc2)CC1 (stereo unspecified),10.5%,20.1%
Cc1ccc(S(=O)(=O)CCSC(=N)N)cc1,2.05%,6.17%
Cc1cc(Nc2ccccc2)n(C(=O)c2ccc(N)cc2)n1,-71.3%,0.44%
COc1ccc(S(=O)(=O)N2CCCCCC2)cc1C(=O)NCc1ccco1,-3.91%,1.95%
CCOC(=O)C1=C(COC(=O)CCOc2cc(C)ccc2C)NC(=O)NC1C (stereo unspecified),-6.92%,-29.2%
CCc1ccc(C(=O)N2CCN(c3ccc(NC(=O)c4cccnc4)cc3)CC2)cc1,-14.2%,-9.49%
CCN(CC)S(=O)(=O)c1ccc(NC(=O)Nc2cccc(C(F)(F)F)c2)cc1,-13.1%,14%
O=C(Nc1nc2ccccc2s1)c1ccc(N2CCCCC2)c([N+](=O)[O-])c1,-57.5%,10%
Cc1ccc(/C=C2\SC(=S)N(CCCC(=O)Nc3cc(C)on3)C2=O)cc1,31.6%,68.8% (active)
CC(C)CCn1cnc2c(sc3nc4c(cc32)CSC(C)(C)C4)c1=O,-42.3%,-11.9%
CCCC(=O)NC(c1ccccc1)c1ccc2cccnc2c1O (stereo unspecified),-0.88%,33.3%
COc1ccc(C2CC(c3cccs3)=NN2C(=O)CCl)cc1OC (stereo unspecified),42.5% (active),6.43%
CCSc1ccccc1C(=O)N1CCN(c2ccc([N+](=O)[O-])cc2)CC1,0.48%,15.7%
COc1ccc2cc3cc(C(=O)Nc4ccc5c(c4)OCO5)oc3nc2c1,-29.9%,-32%
O=C(CCCSc1nc2ccccc2s1)NC1=NCCS1,27.1%,20.4%
Cc1cc(C(=O)NNS(=O)(=O)c2cc(C(=O)O)ccc2Cl)c(C)n1-c1ccccc1,2.27%,45.4%
COCCn1c(-c2ccc(Br)cc2)csc1=Nc1cccnc1,10.4%,20.4%

# Source: PubChem BioAssay
